# Source: PubChem BioAssay
# FECH inh – inhibitors of human ferrochelatase. purified FECH, Ni-mesoporphyrin absorbance 550 nm. P22830. actives 3.3% (n = 20,000). calls only at 10 µM (by protocol);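 active = enzyme reaction rate more than 3 SD below the solvent-only control wells on the same plate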;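 also: lower slope than DMSO wells means FECH inhibition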
# Target sequence (P22830 whole entry, looked up): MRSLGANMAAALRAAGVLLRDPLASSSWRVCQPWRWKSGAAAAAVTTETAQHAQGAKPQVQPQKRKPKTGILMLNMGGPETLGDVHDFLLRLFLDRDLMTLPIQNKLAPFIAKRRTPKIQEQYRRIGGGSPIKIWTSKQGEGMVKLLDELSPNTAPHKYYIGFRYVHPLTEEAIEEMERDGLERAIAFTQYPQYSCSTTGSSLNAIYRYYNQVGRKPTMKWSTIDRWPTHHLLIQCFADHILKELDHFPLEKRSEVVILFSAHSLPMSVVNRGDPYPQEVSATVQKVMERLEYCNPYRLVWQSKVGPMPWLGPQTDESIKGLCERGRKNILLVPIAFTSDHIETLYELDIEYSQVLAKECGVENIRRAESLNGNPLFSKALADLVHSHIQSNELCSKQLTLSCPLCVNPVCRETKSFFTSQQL
# Active calls of the source: *; i = inactive; + = active, no number. This excerpt belongs to a sample that is enriched for hits.
SMILES,FECH inh
C=CCC1(CC=C)CCCCN1CCn1c(=O)oc2ccccc21,i
COc1cc(C2CC(=O)Nc3cc4[nH]ncc4cc32)cc2c1OCO2 (stereo not given),i
O=C(c1ccc[nH]1)N1CCC(CO)(Cc2ccccc2Cl)CC1,i
CCc1ccc2c(c1)-c1ccccc1S(=O)(=O)N2CC(=O)NCCN1CCOCC1,i
O=c1cc(CN2CCOCC2)nc2nc(NCc3ccc(Cl)cc3)[nH]n12,i
O=C(Nc1ccc(Br)cc1F)N1CCC(n2cnc3cccnc32)CC1,+
Cc1ccc(NC(=O)CN2CCN(Cc3ccccc3C)S2(=O)=O)cc1C,i
CC(CCc1ccccc1)NC(=O)CN1c2ccc(Br)cc2-c2ccccc2S1(=O)=O (stereo not given),i
Cn1ccc2c(-c3cccc(O)c3)ccnc21,i
O=C(NC1CCCCC1)c1nc[nH]c1C(=O)NCc1ccccn1,+
O=C(c1c[nH]c(=O)cn1)N1CCCCC1CCn1ccnc1 (stereo not given),i
CCCCc1cn(C2CCN(C(=O)C3CC(=O)N(C(C)(C)C)C3)CC2)nn1 (stereo not given),i
COc1ccc(N2C(=O)CCS2(=O)=O)cc1S(=O)(=O)Nc1c(C)cccc1C(C)C,i
Cc1cccc2c(=O)n(CCN3CCCC(c4ccccc4)C3)cnc12 (stereo not given),i
Cc1cccc(OCCN2CCCCC2CO)c1C (stereo not given),+
O=C(CN1CCCN(Cc2ccc(Cl)cc2)S1(=O)=O)Nc1cccc(Cl)c1,+
COc1cccc(C(=O)N(Cc2nc3nc(C)cc(C)n3n2)c2cccc(C)c2)c1,i
Cc1ccc(CN2CCCN(CC(=O)Nc3ccc(C)cc3Cl)S2(=O)=O)cc1,i
Cc1ccc(CNC(=O)c2[nH]cnc2C(=O)NC(C)C)o1,i
CCc1ccc(NCc2cc(=O)n3[nH]c(NCc4ccccc4)nc3n2)cc1,i
CCc1cc(Sc2ccccc2NC(=O)c2cccc(C)c2)n2ncnc2n1,i
COc1cc(Nc2cc(-n3nc(C)cc3C)ncn2)cc(OC)c1,+
CCn1c(=O)n(Cc2cccc(Cl)c2)c(=O)c2cnc(-c3ccc(OC)cc3)nc21,+
Cc1cccc(-c2cc(N3CCN(S(=O)(=O)c4c(C)noc4C)CC3)ncn2)c1,i
O=C(CN1CCCN(Cc2ccccc2Cl)S1(=O)=O)Nc1ccc(F)c(Cl)c1,+
SMILES,FECH inh
COc1ccc2[nH]c(C(=O)NCc3cccnc3N(C)C)c(C)c2c1,i
Cc1cc(Cl)ccc1Nc1c(-c2ccc3c(c2)CCCC3)c(=O)c1=O,i
CCCc1nnc2sc(-c3cn[nH]c3-c3cccc(OC)c3)nn12,i
O=C(CN1CCN(Cc2cccc(Cl)c2)S1(=O)=O)Nc1ccc(Cl)cc1F,i
CCc1c(C)nc2ncnn2c1Sc1ccccc1NC(=O)Nc1ccc2c(c1)OCCO2,i
COc1cccc(CNC(=O)CSc2cc(Oc3cc(C)cc(C)c3)ncn2)c1OC,+
COc1ccccc1CNC(=O)c1[nH]cnc1C(=O)NCC1CCCCC1,+
Cc1ccc(-n2ncc3c(-n4nc(C)cc4NC(=O)c4cc5ccccc5o4)ncnc32)c(C)c1,i
CCCCNC(=O)C1CCCN(c2ccc(-c3cccc(C)c3)nn2)C1 (stereo not given),i
CCOC(=O)CCc1c(C)nc2nc(CNc3ccc(C)c(Cl)c3)[nH]n2c1=O,+
O=C(O)CN1C(=O)C2CCCCN2c2ccc(C(=O)N3CCCC3)cc21 (stereo not given),i
CCCCN(C)c1nc(Nc2ccc(C)cc2)c2cnn(-c3ccccc3)c2n1,i
O=C(NCc1ccccc1)c1nc[nH]c1C(=O)N1CCCCC1,i
Cc1cc(N(C)C)nc(Nc2ccc(NC(=O)c3ccccc3)cc2)n1,i
N[C@H](Cc1ccccc1)C(=O)N1CCCN(Cc2cccs2)CC1,i
COc1ccccc1N1CCN(Cc2cc(=O)n3[nH]c(-c4cccc(C)c4)nc3n2)CC1,+
Cc1ccc(-c2noc(C3CCN(C(=O)C(C)NC(=O)c4ccccc4)CC3)n2)cc1 (stereo not given),i
c1cc(-c2ccc(CNC3CC3)cc2)c2ccncc2c1,i
O=C(CN1CCCN(Cc2ccccc2)S1(=O)=O)Nc1cccc(Cl)c1,i
Cn1ccc(CC(=O)NCc2cccc(OC(F)(F)F)c2)c1,i
Cc1cccc(-c2nc3nc(CN4CCN(c5ccc(F)cc5)CC4)cc(=O)n3[nH]2)c1,i
CC1CCN(C(=O)c2[nH]cnc2C(=O)NCc2ccccc2)CC1,i
CC1CCN(Cc2cc(=O)n3[nH]c(NCc4ccc(F)cc4)nc3n2)CC1,i
O=C(NCCc1cnc[nH]1)c1ccc(CN2C(=O)CCn3nccc32)cc1,i
COCCNc1cc(-c2ccc3c(c2)CNCC3)c2cc[nH]c2n1,i
SMILES,FECH inh
COc1ccccc1CNC(=O)C1CCCN1C(=O)c1ccc(-c2noc(C)n2)cc1 (stereo not given),i
CN(C)C(C(=O)NCC1(O)CCCCC1)c1cccc(F)c1 (stereo not given),+
Cc1ccc(Cl)cc1NCc1cc(=O)n2[nH]c(NCc3ccccc3)nc2n1,+
COc1ccc(NC(=O)COc2cc(C)nc(-c3ccc(C)cc3)n2)cc1OC,i
COc1ccc(NC(=O)CN2CCCN(Cc3ccc(Cl)cc3)S2(=O)=O)cc1Cl,+
C=C(C)COc1ccccc1C(=O)N1CCC(Nc2ncccn2)CC1,i
Cc1ccc(CNC(=O)c2nc(N3CCCC3)c3oc4ccccc4c3n2)o1,i
Cc1ccc(C2=CC(c3ccc(Cl)cc3)n3nc(NC(=O)CCc4ccccc4)nc3N2)cc1 (stereo not given),i
O=C(Cc1cccnc1)N1CCC(Cc2n[nH]c(=O)n2-c2ccccc2)CC1,i
CCc1ccc(NS(=O)(=O)c2ccc(C(=O)N(C)C)s2)cc1,i
CCOc1ccccc1NCc1cc(=O)n2[nH]c(NCc3ccc(F)cc3)nc2n1,i
Cc1ccc(N2CCC(n3cc(C(=O)NCC(C)C)nn3)CC2)nn1,i
Cc1ccc(Nc2cc(C)nc(N3CCN(S(=O)(=O)c4cc(C)ccc4C)CC3)n2)cc1,i
Cc1ccc(NC(=O)CSc2cc(Oc3cc(C)cc(C)c3)ncn2)cc1,+
O=C([C@@H]1C[C@@H]2C=C[C@H]1C2)N1CCOc2c(O)cc(-c3cccc(Cl)c3)cc2C1,i
O=S(=O)(c1ccc(Br)cc1)N1CCN(c2cc(-c3ccc(F)cc3)ncn2)CC1,i
CCCNC(=O)Cn1c(=O)n(Cc2ccc(C(=O)NC(C)C)cc2)c(=O)c2cc(OC)c(OC)cc21,i
NS(=O)(=O)c1ccc(NS(=O)(=O)c2ccc3c(c2)NC(=O)CC(=O)N3)cc1,i
CC(C)c1cc(C2CCN(C(=O)C3=CC(=O)CC(C)(C)O3)CC2)[nH]n1,i
CN(Cc1ccccc1)S(=O)(=O)c1cc(C(=O)N2CCCC2)cs1,i
CCOc1ccccc1CN(C(=O)c1cn2cc(Cl)ccc2n1)C1CC1,+
CCCOCC1CCN(c2nccc(NC)n2)C1 (stereo not given),i
Cn1c(=O)c(C(=O)Nc2ccc(Cl)cc2)nc2ccccc21,i
CCCc1c(C)nc2ncnn2c1Sc1ccc(NC(=O)c2ccc(F)cc2)cc1,i
Cc1ccc(NC(=O)CN2CCCN(Cc3cccc(C)c3)S2(=O)=O)cc1,+
c1ccc2c(CN3CCCCC3CCn3ccnc3)ccnc2c1 (stereo not given),+
